Drawing on PubChem BioAssay (NCATS), this text covers activity change, negative = cytotoxicity for 40 compounds.

The structures appear in SMILES notation. Several values for one entry are separate records, joined by “and”; a condition that tells them apart may be missing. Equal entries are not always repeated. Results filed as inconclusive are left out. Activity calls are given as the source filed them. Calls come from the whole dose curve; as a rule, active = well fitted cell-killing curve with a large enough effect; inconclusive = small, poorly fitted or top-dose-only effect; inactive = flat fitted curve, though single readings scatter.

This assay is described as follows: Cell Viability - NIH 3T3 (AID 541).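 Note: plate controls were DMSO alone for no effect and tamoxifen positive control for full effect; nearly all actives have a fitted effect of over 25% in size.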 To be noted: NIH 3T3 cell viability, qHTS; activity change, negative = cytotoxicity: at 92.2 µM (top of the series). From the text:
NIH Chemical Genomics Center [NCGC]
NIH Molecular Libraries Screening Centers Network [MLSCN]
National Institutes of Environmental Health Sciences [NIEHS]
National Toxicology Program [NTP]
We have developed a 1536-well cell-based assay for quantitative high throughput screening (qHTS) against a number of cell lines to determine in vitro cytotoxicity of small molecules. This particular assay uses the NIH 3T3 fibroblast cell line which is established from NIH Swiss mouse embryo.
NCGC Assay Protocol Summary:
The CellTiter-Glo luminescent cell viability assay (Promega) is a homogeneous method to measure the number of viable cells in culture. The end point readout of this assay is based on quantitation of intracellular ATP, an indicator of metabolic activity, using the luciferase reaction. Luciferase catalyzes the oxidation of beetle Luciferin to oxyluciferin and light in the presence of ATP. The luminescent signal is proportional to amount of ATP present.
Using the CellTiter-Glo luminescent cell viability assay, the amount of cellular ATP was measured in the NIH 3T3 cell line with complete culture medium following compound treatment for 40 hours. The assay was performed in opaque white Kalypsys 1536-well plates. In the screen, tamoxifen and doxorubicin were used as positive controls. Library compounds were measured for their ability to cause acute toxicity in the cell line, as reflected by a decrease in intracellular ATP levels, in a concentration-dependent manner. […] AC50 values were determined from concentration-response data modeled with the standard Hill equation.
qHTS protocol for CellTiter Glo NIH 3T3 cellular assay
[Step] [Parameter] [Value] [Description]
1. Reagent; 5 uL; 1000 NIH 3T3 cells/well
2. Time; 5 hr; 37 °C incubation
4. Controls; 23 nL; Tamoxifen 0.34 uM to 100 uM & Doxorubicin 0.02 nM to 100 uM
5. Time; 40 hr; 37 °C incubation
6. Reagent; 5 uL; CellTiter Glo reagent
7. Time; 20 min; Room Temperature
8. Detection; Luminescence; Viewlux plate reader
Keywords: cell viability, cytotoxicity, NIH 3T3 cell line, luminescence, NTPHTS, NTPHTS_NCGC, NIEHS, EPA, DSSTox, MLSMR, MLSCN, NIH Roadmap, qHTS, NCGC
On to `CCOc1ccc(N)cc1`, for which the activity change, negative = cytotoxicity was -11.8% (inactive). Next, `ClC(Cl)=C(Cl)Cl`: -22.9% (inactive) and 3.64% (inactive); `BrCCBr`: -25.3% (inactive). Next, `CCOP(=S)(OCC)SCSC(C)(C)C`: 1.25% (inactive); `c1ccc(-c2ccccc2)cc1`: -5.05% (inactive). For the compound `C=CC1CC=CCC1` (stereo not given), the activity change, negative = cytotoxicity is 4.42% (inactive). In the case of `Clc1nc(Cl)nc(Nc2ccccc2Cl)n1` it was -3.86% (inactive); in that of `[O-][Br+2]([O-])O`, 0.18% (inactive) and -3.06% (inactive). Next, `C=CCOC(C)=O`: -5.94% (inactive); `Nc1ccccc1Cl`: -1.33% (inactive); `ClC1=C(Cl)C2(Cl)C3C4CC(C5OC45)C3C1(Cl)C2(Cl)Cl` (stereo not given): -20.8% (inactive).

`CCOCN(C(=O)CCl)c1c(C)cccc1CC`: the activity change, negative = cytotoxicity was -155% (active). Next, `C=CC(C)=O`: -2.38% (inactive); `C=CC(N)=O`: 5.3% (inactive) and 3.72% (inactive). Next, `CCCC(=O)Cl`: -0.413% (inactive). For `OCC(Br)CBr` (stereo not given), the activity change, negative = cytotoxicity is -14.7% (inactive). In the case of `CC(=O)[O-].CC(=O)[O-].O.O.O.[Pb+2]`, the activity change, negative = cytotoxicity was 11.5% (inactive) and -1.35% (inactive). In the case of `CN=C=S` it was 7.36% (inactive); in that of `Nc1c(Cl)c(Cl)nc(C(=O)O)c1Cl`, -10.1% (inactive); in that of `CNC(=O)O/N=C/C(C)(C)SC`, -9.42% (inactive). `C=CCOC(=O)c1ccccc1N`: the activity change, negative = cytotoxicity is -10.8% (inactive). In the case of `CC(O)CCl` (stereo not given) it was 4.45% (inactive); in that of `ClC1=C(Cl)C2(Cl)C3C4C=CC(C4)C3C1(Cl)C2(Cl)Cl` (stereo not given), -10.7% (inactive). Turning to `O=C(Cl)C(Cl)(Cl)Cl`, the activity change, negative = cytotoxicity is 1.81% (inactive). In the case of `C=C(C)C(=O)OCC1CO1` (stereo not given), the activity change, negative = cytotoxicity was -17.7% (inactive). In the case of `CCOP(=S)(OCC)Oc1ccc([N+](=O)[O-])cc1` it was -19.3% (inactive); in that of `C=CCc1ccc2c(c1)OCO2`, -6.05% (inactive). Next, `COc1ccc(N)cc1`: -5.61% (inactive). Next, `C[C@H]1CCCC(=O)CCC/C=C/c2cc(O)cc(O)c2C(=O)O1`: -105% (active). For `C=CC(=O)OCC`, the activity change, negative = cytotoxicity is -21.9% (inactive). Turning to `c1ccc(N=Nc2ccccc2)cc1`, the activity change, negative = cytotoxicity was -2.38% (inactive).

`COc1ccc(C=O)cc1OC`: the activity change, negative = cytotoxicity is -14% (inactive).

In the case of `Brc1ccc(Oc2cc(Br)c(Br)cc2Br)c(Br)c1`, the activity change, negative = cytotoxicity is -13.1% (inactive) and -22.5% (inactive). Next, `CCCSC(=O)Cl`: -26.8% (inactive). `CC(C)(C)OOC(C)(C)C`: the activity change, negative = cytotoxicity is -23.7% (inactive). Next, `ClCBr`: -20.5% (inactive); `Brc1ccccc1`: -8.92% (inactive). Next, `CC(Cl)Cl`: -15.4% (inactive). Next, `CCNc1nc(Cl)nc(NC(C)C)n1`: -18.4% (inactive). Take `CCC[CH2][Sn]([Cl])([Cl])[Cl]`: the activity change, negative = cytotoxicity was -25.6% (inactive).
